In PubChem BioAssay (NCATS):
“And” between values parts separate entries of the source, which are not always exact repeats. Equal values may be shown once. Values without a mark were called inactive. Inconclusive results are not listed. Where a call stands in place of a potency, no number is given. The source made the active and inactive calls. Unless noted, calls come from the whole dose curve; as a rule, active = well fitted curve in the direction sought with a large enough effect; inconclusive = small, poorly fitted or top-dose-only effect, or another doubt; inactive = no such curve, though single readings can be large; an effect the other way counts as inactive or inconclusive.

Assays:
[1] = Cell Viability - BJ (AID 421; calls by dose curve;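 note: potency is the fitted concentration of half-maximal effect; cells exposed to compound for 40 hours at 37 °C before readout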); conditions: BJ fibroblast viability, qHTS
Method in brief: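 Cytotoxicity as drop in intracellular ATP (CellTiter-Glo, 20 min RT) after 40 hr compound exposure of BJ fibroblasts at 37 °C. Titrations scaled between DMSO and 100 uM tamoxifen, Hill-fitted for AC50.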

[2] = Cell Viability - Mesenchymal (AID 546); conditions: mesenchymal cells viability, qHTS; series mostly up to 91.7 µM;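 note: cells exposed to compound for 40 hours before reading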; note: potency is the fitted concentration of half-maximal effect
Method in brief: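 Human kidney mesenchymal cells from normal renal glomeruli, 1000 cells/well, rested 5 hr at 37 °C, then treated 40 hr at 37 °C in complete medium. Cellular ATP read by CellTiter-Glo luminescence; AC50 from Hill-equation fits.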

[3] = Cellular Toxicity (caspase-3) HepG2 (AID 654); conditions: HepG2 caspase-3 activation, luminescence, 0% = DMSO only, 100% = tamoxifen; series mostly up to 92.2 µM;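 note: cells exposed to compound for 16 hours before reading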
Method in brief: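 HepG2 cells (1500/well) were treated 16 h at 37 °C in complete medium, then caspase 3/7 activity was read by Caspase-Glo luminescence. Data were normalized to DMSO and 100 uM tamoxifen; AC50 came from Hill-equation fits of qHTS concentration-response.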

[4] = Cellular Toxicity (caspase-3) HUV-EC-C (AID 656); conditions: HUV-EC-C cells, caspase-3 activation (apoptosis), vehicle = 0, 100 µM tamoxifen = 100%; series mostly up to 92.2 µM
Method in brief: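 Luminescent caspase-3/7 activation (aminoluciferin substrate cleavage) in HUV-EC-C cells after 16 hr compound exposure, 37°C. Signal normalized to DMSO basal and 100 uM tamoxifen as 100%; AC50 from concentration-response fitted with the Hill equation.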

[5] = Cellular Toxicity (caspase-3) BJ (AID 658); conditions: BJ fibroblasts, luminescence, normalized: DMSO 0%, staurosporine 100%; series mostly up to 91.7 µM
Method in brief: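 BJ human foreskin fibroblasts, 1000 cells/well, treated 16 hours at 37 °C in complete medium; caspase 3/7 activity by Caspase-Glo luminescence after 1 hr at room temperature. Normalized to DMSO and 10 uM staurosporine; AC50 from Hill fits.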

[6] = Cellular Toxicity (caspase-3) MRC-5 (AID 659); conditions: MRC-5 cells, luminescence, normalized: DMSO 0%, 10 µM staurosporine 100%; series mostly up to 91.7 µM
Method in brief: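 MRC-5 human normal lung fibroblasts, 1500 cells/well, treated 16 h at 37 °C in complete medium. Caspase 3/7 measured by Caspase-Glo luminescence after 1 h at room temperature. Normalized to DMSO and 10 uM staurosporine; AC50 from Hill fit.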

[7] = Cellular Toxicity (caspase-3) SK-N-SH (AID 661); conditions: SK-N-SH caspase-3 activation, qHTS; series mostly up to 91.7 µM
Method in brief: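 Human SK-N-SH neuroblastoma cells, 1500/well, were exposed to compounds for 16 hours at 37 °C. Caspase-Glo 3/7 luminescence was normalized to DMSO (basal) and 10 uM staurosporine (100%), and AC50 came from a Hill fit.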

[8] = Cellular Toxicity (caspase-3) Hek293 (AID 664); conditions: HEK293 caspase-3 activation, DMSO = 0%, 100 µM tamoxifen = 100%; at 92.2 µM (top of the series);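 note: cells exposed to compound for 16 h at 37 °C before readout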
Method in brief: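 HEK293 cells in complete medium treated 16 h at 37 °C, then Caspase-Glo 3/7 luminescence read after 20 min at room temperature. Normalized to DMSO and 100 uM tamoxifen; AC50 from Hill fit of concentration-response.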

[9] = MultiTox-Fluor Cytotoxicity Assay - LYMP1-001 - Dead Cells (AID 946); conditions: LYMP1-001 lymphoblastoid cells, dead-cell protease fluorescence; series mostly up to 92.2 µM
Method in brief: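 Cytotoxicity as increased dead-cell protease fluorescence (bis-AAF-R110, 485/520 nm), read 60 min after MultiTox-Fluor reagent. Human lymphoblastoid line exposed 16 h; Hill-fitted AC50, with DMSO as 0% and 15 uM tetraoctylammonium bromide as 100%.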

[10] = Cell Viability - LYMP1-002 - Assay at 16 hr (AID 948); conditions: LYMP1-002 lymphoblastoid cell viability; series mostly up to 92.2 µM
Method in brief: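 LYMP1-002 human lymphoblastoid cells, 2500/well; 5 hr 37 C; cpd 16 hr 37 C; CellTiter-Glo 30 min RT; luminescence (ATP). Concentration-response, Hill-fit AC50. Pos ctrl tetraoctylammonium bromide.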

[11] = MultiTox-Fluor Cytotoxicity Assay - LYMP1-002 - Live Cells (AID 955); conditions: LYMP1-002 lymphoblastoid live-cell protease fluorescence viability; series mostly up to 46.1 µM
Method in brief: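 Human lymphoblastoid LYMP1-002 cells, 2500/well, treated 16 h at 37 C in complete medium. Live-cell protease activity via GF-AFC fluorescence (Ex/Em 405/510) after 60 min reagent incubation; AC50 from Hill fits.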

[12] = MultiTox-Fluor Cytotoxicity Assay - LYMP1-003 - Dead Cells (AID 961); conditions: LYMP1-003 lymphoblastoid cells, dead-cell protease fluorescence; series mostly up to 92.2 µM; note: nearly all actives have a fitted effect of over 70% in size; note: potency is the fitted concentration of half-maximal effect
Method in brief: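 Dead-cell protease release, detected as bis-AAF-R110 fluorescence at 485/520 nm, was measured in LYMP1-003 cells after 16 h compound treatment at 37 C. AC50 values came from Hill-modeled qHTS curves normalized to DMSO (0%) and 15 uM tetraoctylammonium bromide (100%).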

[13] = MultiTox-Fluor Cytotoxicity Assay - LYMP1-003 - Live Cells (AID 962); conditions: LYMP1-003 lymphoblastoid cells, MultiTox-Fluor live-cell protease fluorescence; series mostly up to 92.2 µM;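 note: cytotoxic hits lower the live-cell protease signal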
Method in brief: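 LYMP1-003 lymphoblastoid cells, 2500/well in complete medium, treated 16 h at 37 C; live-cell protease cleavage of GF-AFC read by fluorescence (Ex/Em 405/510) after 60 min reagent; AC50 from Hill fits of concentration-response.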

[14] = Cell Viability - LYMP1-003 - Assay at 24 hr (AID 963); conditions: LYMP1-003 lymphoblastoid cell viability; series mostly up to 92.2 µM
Method in brief: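 Human lymphoblastoid LYMP1-003 cells, 2500/well, treated 24 h at 37 C in complete medium. Viability read as intracellular ATP by CellTiter-Glo luminescence after 30 min at room temperature; AC50 from Hill-equation fits of qHTS concentration-response.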

[15] = Cell Viability - LYMP2-003 (AID 965); conditions: LYMP2-003 lymphoblastoid cell viability; series mostly up to 92.2 µM;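 note: cells exposed to compounds for 24 h before reading; nearly all actives have a fitted effect of over 50% in size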
Method in brief: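 CellTiter-Glo luminescence (cellular ATP) after 24 h compound exposure at 37 C in complete medium; 2500 cells/well, 5 h settling beforehand. Concentration-response fitted to standard Hill equation for AC50. Tetraoctylammonium bromide served as positive control.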

[16] = Cell Viability - LYMP2-025 (AID 976); conditions: LYMP2-025 lymphoblastoid cell viability; series mostly up to 92.2 µM
Method in brief: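 Human lymphoblastoid LYMP2-025 cells, 2500/well, exposed 24 h at 37 C in complete medium in 1536-well qHTS. Viability as cellular ATP by CellTiter-Glo luminescence; AC50 from Hill fits of concentration-response data.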

[17] = Cell Viability - LYMP2-016 (AID 984); conditions: LYMP2-016 lymphoblastoid cell viability, qHTS; series mostly up to 92.2 µM; note: nearly all actives have a fitted effect of over 55% in size
Method in brief: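 qHTS, 1536-well: 2500 LYMP2-016 cells/well, 5 hr 37 C, compound added, 24 hr 37 C, CellTiter-Glo 30 min RT, luminescence. Tetraoctylammonium bromide positive control. AC50 via Hill fit.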

[18] = Cell Viability - LYMP2-026 (AID 989); conditions: LYMP2-026 lymphoblastoid cell viability, qHTS; series mostly up to 92.2 µM; note: nearly all actives have a fitted effect of over 50% in size
Method in brief: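 Human lymphoblastoid LYMP2-026 cells, 2500/well, exposed to compound 24 h at 37 C in complete medium. Viability as intracellular ATP by CellTiter-Glo luminescence; AC50 from Hill fits of qHTS concentration-response.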

[19] = qHTS Assay for Identification of Small Molecule Inducers of Hypoxia Response (AID 2120; active = well fitted curve in the direction sought with a large enough effect in the signal ratio, with a control signal flat, not every such curve was filed as active; the % refers to the signal ratio); conditions: hypoxia response reporter cells, beta-lactamase ratio readout; series mostly up to 104 µM
Method in brief: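 HRE-bla ME-180 cells in Opti-MEM with 0.5% dialyzed FBS, pre-plated 4-5 h, then compound titration for 17 h at 37 degrees Celsius. CCF4 loaded 2.5 h at room temperature; 460/530 nm ratio gave %Activity and AC50 for induction.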

[20] = target: Peroxisome proliferator-activated receptor alpha (Homo sapiens) (UniProt Q07869); assay: qHTS assay for small molecule agonists of the peroxisome proliferator-activated receptor alpha (PPARalpha) signaling pathway (AID 651778); conditions: PathHunter PPARalpha complementation, chemiluminescence, 6 h; hits give high values
Method in brief: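 Enzyme-fragment complementation assay in which ligand-bound PPARalpha translocates and forms an active enzyme that generates chemiluminescence. Cells were plated overnight, exposed to compound for 6 hr at 37 C, and then given detection reagent for 60 min at room temperature.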

Peroxisome proliferator-activated receptor alpha (Homo sapiens), sequence (Q07869 whole entry, looked up, the tested form may be a part): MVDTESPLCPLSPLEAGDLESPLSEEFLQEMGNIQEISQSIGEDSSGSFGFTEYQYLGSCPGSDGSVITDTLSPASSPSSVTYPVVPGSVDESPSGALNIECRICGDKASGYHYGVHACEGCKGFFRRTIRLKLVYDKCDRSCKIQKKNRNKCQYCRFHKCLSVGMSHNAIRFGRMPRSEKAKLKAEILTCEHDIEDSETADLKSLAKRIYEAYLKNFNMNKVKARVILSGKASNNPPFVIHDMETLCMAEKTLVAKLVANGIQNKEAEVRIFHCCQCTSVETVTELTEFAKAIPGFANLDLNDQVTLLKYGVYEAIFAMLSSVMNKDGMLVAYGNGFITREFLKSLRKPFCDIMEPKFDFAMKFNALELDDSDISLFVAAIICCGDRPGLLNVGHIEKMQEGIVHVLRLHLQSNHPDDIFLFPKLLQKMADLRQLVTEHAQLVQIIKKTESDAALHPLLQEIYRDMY

SMILES	Potency [1]	Potency [2]	outcome [3]	outcome [4]	outcome [5]	outcome [6]	Potency [7]	caspase-3 activation [8]	outcome [9]	outcome [10]	outcome [11]	Potency [12]	outcome [13]	outcome [14]	Potency [15]	Potency [16]	Potency [17]	Potency [18]	Potency [19]	max response [20]
Nc1ccc(Cc2ccc(N)c(Cl)c2)cc1Cl	> 92 µM	inactive	inactive	inactive	inactive	inactive	inactive	1.19%	inactive	inactive	inactive	inactive	inactive	inactive	inactive	inactive	inactive	inactive	inactive	2.66%
O=[N+]([O-])/C=C/c1ccccc1	> 92 µM	25.1 µM (active)		inactive	inactive	inactive	inactive	-2.17%	inactive	inactive	inactive	50.1 µM (active)	inactive	inactive					inactive	-1.42%
CC(C)[N+](=O)[O-]	> 92 µM	inactive	inactive	inactive	inactive	inactive	inactive	-0.5%	inactive	inactive	inactive	inactive	inactive	inactive	inactive	inactive	inactive	inactive	inactive	-6.42%
O=[N+]([O-])c1c(Cl)c(Cl)c(Cl)c(Cl)c1Cl	> 92 µM	inactive	inactive	inactive	inactive	inactive	inactive	2.86%		inactive	inactive	inactive	inactive	inactive	inactive	inactive	inactive	inactive	inactive	3.1% and -1.25%
